{"source": "PubChem BioAssay AID720518", "about": "(National Center for Advancing Translational Sciences (NCATS), 2013)", "note": "Results filed as inconclusive are left out. Entries that show only a call come without a potency. Activity calls are given as the source filed them. Calls come from the whole dose curve."}
{"experiment": "qHTS for Inhibitors of Cell Surface uPA Generation: Wild-type Protective Antigen (WT-PrAg) Counterscreen for Cherry-picked Compounds; note: potency is the fitted concentration of half-maximal effect", "conditions": "cells, WT protective antigen toxicity counterscreen; series mostly up to 115 µM"}
{"compound": "O=C(COc1ccccc1F)NCC(c1ccc(F)cc1)N1CCOCC1", "note": "(stereo not drawn)", "Potency": "inactive"}
{"compound": "O=C(c1cc([N+](=O)[O-])cc([N+](=O)[O-])c1)N(c1ccccn1)c1ccccn1", "Potency": "inactive"}
{"compound": "Cc1cc(SCc2ccc(Cl)cc2)nc(=O)[nH]1", "Potency": "inactive"}
{"compound": "O=C(COC(=O)Cn1cnc2ccccc21)NCc1ccc(F)cc1", "Potency": "inactive"}
{"compound": "COC(=O)c1ccc(N2CCN(c3ccccc3)CC2)c(NC(=O)C2CC2)c1", "Potency": "inactive"}
{"compound": "COC(=O)C1=C(c2cccc(OC)c2OC)C[C@@H]2CC[C@H]1N2C(=O)NC1CC1", "Potency": "inactive"}
{"compound": "Cc1ccc(-n2cccc2C(=O)NS(=O)(=O)c2ccc(C)cc2)cc1", "Potency": "inactive"}
{"compound": "O=C(NCCc1cn2ccsc2n1)c1cccs1", "Potency": "inactive"}
{"compound": "CCOc1ccc(C(=O)NCC(=O)N2CCN(C/C=C/c3ccccc3)CC2)cc1OCC", "Potency": "inactive"}
{"compound": "CC1CCC(NC(=O)c2nn(C)c3c2CS(=O)(=O)c2ccccc2-3)CC1", "note": "(stereo not drawn)", "Potency": "inactive"}
{"compound": "CC(=O)c1ccc(N=C2SCCCN2C(=O)C2CCCCC2)cc1", "Potency": "inactive"}
{"compound": "COc1cc(CCC(=O)OCC(=O)NCc2ccccc2)cc(OC)c1OC", "Potency": "inactive"}
{"compound": "O=C(NNC(=O)C1CC(c2cccs2)=NO1)Nc1ccccc1", "note": "(stereo not drawn)", "Potency": "inactive"}
{"compound": "Clc1ccc(-c2nc3ccccn3c2CN2CCSCC2)cc1", "Potency": "inactive"}
{"compound": "CSCC[C@H](NC(=O)[C@H](Cc1ccccc1)n1c(=O)[nH]c2ccccc2c1=O)C(=O)N1CCC[C@H]1C(=O)O", "Potency": "inactive"}
{"compound": "COc1ccc(CC(=O)Nc2nc(C)cs2)cc1OC", "Potency": "inactive"}
{"compound": "COc1ccc(/C=N/NC(=O)COc2ccc3ccccc3c2)c(C(=O)O)c1OC", "Potency": "inactive"}
{"compound": "Cn1c(CN2CCCC2)nc2cc(NC(=O)COc3ccccc3)ccc21", "Potency": "inactive"}
{"compound": "N#CCCN(C(=O)COC(=O)c1ccc2c(c1)NC(=O)CS2)c1ccc2c(c1)OCCO2", "Potency": "inactive"}
{"compound": "Cc1cnc(CNC(=O)CC2C(=O)NCCN2Cc2ccccc2C(F)(F)F)cn1", "note": "(stereo not drawn)", "Potency": "inactive"}
{"compound": "Cc1oc(-c2ccccc2F)nc1CS(=O)CC(=O)NCc1ccc(F)cc1", "note": "(stereo not drawn)", "Potency": "inactive"}
{"compound": "S=C(Nc1ccccc1Cl)N1CCCC(c2ccccc2)=N1", "Potency": "16.5 µM (active)"}
{"compound": "COc1cccc(NC(=O)CN(C)C(=O)c2csc3c2CCCC3)c1", "Potency": "inactive"}
